This is an account of results in PubChem BioAssay (Tox21).

A number with no mark means an inactive call. Inconclusive results are not listed. The source made the active and inactive calls. Unless noted, calls follow the shape of the dose curve; as a rule, active = well fitted curve in the direction sought with a large enough effect in the repeat runs; inconclusive = weak or mixed curves; inactive = no such curve, though single readings can be large; an effect the other way counts as inactive or inconclusive.

The target in assay [1] is Estrogen receptor beta (Homo sapiens) (UniProt Q92731). The assay is described as follows: qHTS assay to identify small molecule agonists of the estrogen receptor beta (ER-beta) signaling pathway (AID 1259377; active = well fitted activation curve with a large enough effect in the signal ratio in the repeat runs, not every such curve was filed as active; the % refers to the signal ratio; also: potency is read from the fitted curve at half-maximal effect). The procedure, abridged: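 Measured by fluorescence intensity from a B/G FRET beta-lactamase substrate (2 h, room temperature) in ER-beta-UAS-bla HEK293T cells treated with DMSO-dissolved compounds for 16 hr at 37C and 5% CO2.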
Chain of Estrogen receptor beta (Homo sapiens) (Q92731 whole entry, looked up): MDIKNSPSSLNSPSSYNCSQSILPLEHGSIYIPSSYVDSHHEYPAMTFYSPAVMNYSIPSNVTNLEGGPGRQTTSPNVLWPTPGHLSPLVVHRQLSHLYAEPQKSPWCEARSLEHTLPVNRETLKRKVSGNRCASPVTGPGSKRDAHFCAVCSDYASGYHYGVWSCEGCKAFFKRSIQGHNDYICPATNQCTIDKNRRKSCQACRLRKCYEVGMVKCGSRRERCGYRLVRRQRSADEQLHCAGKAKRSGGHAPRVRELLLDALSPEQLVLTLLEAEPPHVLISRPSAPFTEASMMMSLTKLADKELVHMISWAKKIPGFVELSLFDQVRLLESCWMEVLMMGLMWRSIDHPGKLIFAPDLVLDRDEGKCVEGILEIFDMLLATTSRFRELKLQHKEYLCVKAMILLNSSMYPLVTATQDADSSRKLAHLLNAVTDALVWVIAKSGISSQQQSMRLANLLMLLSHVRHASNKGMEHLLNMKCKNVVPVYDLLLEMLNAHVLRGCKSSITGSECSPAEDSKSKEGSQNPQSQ
(In qHTS, concentration-response curves come from the screen itself.)

For assay [2] the target is unchanged. The assay can be described thus: qHTS assay to identify small molecule antagonists of the estrogen receptor beta (ER-beta) signaling pathway (AID 1259378; active = well fitted inhibition curve with a large enough effect in the signal ratio in the repeat runs, not every such curve was filed as active; the % refers to the signal ratio; also: potency is read from the fitted curve at half-maximal effect). The procedure, abridged: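 ER-beta-UAS-bla HEK293T cells in 2% charcoal-stripped FBS medium treated with compound plus 1nM final 17-beta-estradiol for 16 hr at 37C. Beta-lactamase reporter read by FRET substrate fluorescence after 2 hours at room temperature.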

A short description of assay [3]: qHTS assay to identify small molecule agonists of the androgen receptor (AR) signaling pathway in the presence of an antagonist - cell viability counter screen (AID 1259379). Also: nearly all actives have a fitted effect of over 25% in size. Also: potency is read from the fitted curve at half-maximal effect. The procedure, abridged:
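A CellTiter-Fluor read-out measured viability of MDA-kb2 reporter cells (MMTV promoter with AR and GR response elements). Treatment: nilutamide 3.0uM final with compounds at 15 concentrations, 16 hr, 37C, 0% CO2.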

The nature of assay [4]: qHTS assay to identify small molecule agonists of the estrogen receptor beta (ER-beta) signaling pathway - cell viability counter screen (AID 1259380). Also: nearly all actives have a fitted effect of over 30% in size. Also: potency is read from the fitted curve at half-maximal effect. The method in brief:
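Cells used were ER-beta-UAS-bla HEK293T in medium with 2% charcoal-stripped FBS. They were treated for 16 hr at 37C. Viability came from CellTiter-Glo luminescence.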

Assay [5] is described as follows: qHTS assay to identify small molecule antagonists of the estrogen receptor beta (ER-beta) signaling pathway - cell viability counter screen (AID 1259382). Also: nearly all actives have a fitted effect of over 55% in size. Also: potency is read from the fitted curve at half-maximal effect. The procedure, abridged: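 Agonist-stimulated (1nM E2) ER-beta-UAS-bla HEK293T cells are incubated with library compounds for 16 hr at 37C. Cell viability is then assessed in the reporter-assay wells by adding CellTiter-Glo and reading luminescence after 30 min.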

In assay [6] the target is Thyrotropin receptor (Homo sapiens) (UniProt P16473). The assay can be described thus: qHTS assay to identify small molecule antagonists of the thyroid stimulating hormone receptor (TSHR) signaling pathway (AID 1259385; calls by dose curve; also: nearly all actives have a fitted effect of over 20% in size; also: potency is read from the fitted curve at half-maximal effect). The procedure, abridged:
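TSHR-HEK293 cells (800/well) plated 18 h, then compounds with Ro20-1724 and TSH at 1.5 ng/mL final, 30 min at room temperature. cAMP quantified by HTRF (cAMP-d2/anti-cAMP-cryptate, 1 h); 15 concentrations in triplicate.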

Assay [7] is described as follows: qHTS assay to identify small molecule antagonists of the progesterone receptor (PR) signaling pathway - cell viability counter screen (AID 1346798). Also: nearly all actives have a fitted effect of over 50% in size. Also: potency is read from the fitted curve at half-maximal effect. The method in brief:
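Viability was determined by ATP-based luminescence (CellTiter-Glo) in PR-UAS-bla HEK293T cells cultured in 2% charcoal-stripped serum and incubated 16 hr with compounds under R5020 stimulation.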

Assay [8] in a line: qHTS assay to identify small molecule agonists of the progesterone receptor (PR) signaling pathway - cell viability counter screen (AID 1346799; calls by dose curve; also: nearly all actives have a fitted effect of over 45% in size; also: potency is read from the fitted curve at half-maximal effect). The procedure, abridged: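 Viability was scored by ATP luminescence (CellTiter-Glo, 30 min, room temperature) in the same wells used for the reporter readout, after 16 hr compound exposure of PR-UAS-bla HEK293T cells.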
Assay [9] in a line: qHTS assay to identify small molecule antagonists of the TGF-beta/Smad signaling pathway - cell viability counter screen (AID 1346824). Also: nearly all actives have a fitted effect of over 50% in size. Also: potency is read from the fitted curve at half-maximal effect. The method in brief:
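SBE-bla HEK 293T cells, incubated overnight, then compound plus 0.25 ng/mL TGF-beta1 (stock added) for 5 hr at 37 C. Viability was read in the same wells by CellTiter-Glo luminescence after 30 min at room temperature.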

Assay [10] is described as follows: qHTS assay to identify small molecule agonists of the TGF-beta/Smad signaling pathway - cell viability counter screen (AID 1346829). Also: top concentration of the series differs between compounds; nearly all actives have a fitted effect of over 45% in size. The procedure, abridged: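 After overnight seating at 37 C and 5% CO2, reporter cells got compounds for 5 hr and FRET substrate for 2 hr; cell viability then came from CellTiter-Glo luminescence.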
Assay [11] concerns the target Thyrotropin-releasing hormone receptor (Homo sapiens) (UniProt P34981). The assay is described as follows: qHTS assay to identify small molecule antagonists of the thyrotropin-releasing hormone receptor (TRHR) signaling pathway (AID 1346877; active = well fitted inhibition curve with a large enough effect in the repeat runs, not every such curve was filed as active; also: series mostly up to about 51 µM). The method in brief:
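Screening used HEK293 cells engineered with TRHR, with a brief 5 min room-temperature compound exposure preceding addition of TRH to 1 nM. The read-out was kinetic calcium-dye fluorescence, concentration-response from 15 doses in triplicate.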

Assay [12] has the same target. The assay is described as follows: qHTS assay to identify small molecule agonists of the thyrotropin-releasing hormone receptor (TRHR) signaling pathway (AID 1346891; calls by dose curve;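 also: HEK293 cells expressing TRHR with calcium dye readout; series mostly up to about 58 µM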). The procedure, abridged: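 Kinetic fluorescence (3 min, 1 s intervals) reported intracellular calcium after compound transfer onto TRHR-Hek293 cells pre-loaded with dye for 2 h at 37 °C.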
Assay [13] has as its target Estrogen receptor (Homo sapiens) (UniProt P03372). The assay is described as follows: qHTS assay to identify small molecule agonists of the estrogen receptor alpha (ER-alpha) signaling pathway in the presence of an antagonist (AID 1259383; calls by dose curve; also: nearly all actives have a fitted effect of over 15% in size; also: potency is read from the fitted curve at half-maximal effect; as to activation: top concentration of the series differs between compounds). The method in brief:
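Using VM7Luc4E2 cells seeded 24hr before treatment, antagonist ICI-182,780 (10.0nM final) was added, followed by compounds at 15 concentrations. Plates incubated 22hr; ONE-Glo luminescence quantified reporter activity.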

Assay [14] can be described thus: qHTS assay to identify small molecule agonists or antagonists of the thyroid stimulating hormone receptor (TSHR) signaling pathway - wild type cell line counter screen (AID 1259384; calls by dose curve). The method in brief:
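Wild-type Hek293 cells, 800/well, 18 h at 37C, then compound with Ro20-1724 for 30 min RT. cAMP by HTRF (cAMP-d2/anti-cAMP cryptate), 1 h RT, fluorescence read. 15 concentrations, triplicates.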

Assay [15] in a line: qHTS assay to identify small molecule agonists of the estrogen receptor alpha (ER-alpha) signaling pathway in the presence of an antagonist - cell viability counter screen (AID 1259386).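 Also: cells exposed to compounds for 22 h at 37 °C before the viability read; nearly all actives have a fitted effect of over 30% in size.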 Also: potency is read from the fitted curve at half-maximal effect. The procedure, abridged: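 ICI-182,780 at 10.0nM final accompanies the compound titration (15 concentrations, 22hr, 37C) on VM7Luc4E2 cells. The CellTiter-Fluor fluorescence readout runs in the same wells as the luciferase assay.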

Assay [16] addresses Progesterone receptor (Homo sapiens) (UniProt P06401). The assay can be described thus: qHTS assay to identify small molecule agonists of the progesterone receptor (PR) signaling pathway (AID 1346784; calls by dose curve; also: nearly all actives have a fitted effect of over 30% in size). The method in brief: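 The screen uses PR-UAS-bla HEK 293T cells in charcoal-stripped serum (2%). Compounds are applied for 16 hr at 37C after a 6 hr pre-incubation, and reporter activity is detected with a FRET beta-lactamase substrate after 2 hr at room temperature.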

Assay [17] shares this target. The assay can be described thus: qHTS assay to identify small molecule antagonists of the progesterone receptor (PR) signaling pathway (AID 1346795; active = well fitted inhibition curve with a large enough effect in the signal ratio in the repeat runs, not every such curve was filed as active; the % refers to the signal ratio; also: potency is read from the fitted curve at half-maximal effect). The procedure, abridged: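 After 6 hr plating at 37C in 2% stripped-serum medium, PR-UAS-bla HEK293T cells got compounds, then 1 nM R5020. Sixteen hours later, LiveBLAzer substrate was applied for 2 hr at room temperature and fluorescence was recorded.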

A short description of assay [18]: qHTS assay to identify small molecule agonists of the TGF-beta/Smad signaling pathway (AID 1346859; active = well fitted activation curve with a large enough effect in the signal ratio in the repeat runs, not every such curve was filed as active; the % refers to the signal ratio; also: series mostly up to about 77 µM). The method in brief: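 Dual-wavelength fluorescence (460/530 nm emission) quantified beta-lactamase expression under the Smad binding element in HEK 293T cells following 5 hr compound treatment at 37 C.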
The target in assay [19] is Androgen receptor (Homo sapiens) (UniProt P10275). The assay can be described thus: qHTS assay to identify small molecule agonists of the androgen receptor (AR) signaling pathway in the presence of an antagonist (AID 1259381; calls by dose curve; also: nearly all actives have a fitted effect of over 15% in size). The procedure, abridged: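 Using human MDA-kb2 cells with an MMTV promoter–luciferase construct (AR and GR response elements), agonist activity is scored under 3.0uM nilutamide (final) co-treatment; 16hr incubation, 37C, luminescence readout via ONE-Glo.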
Chain of Androgen receptor (Homo sapiens) (P10275 whole entry, looked up): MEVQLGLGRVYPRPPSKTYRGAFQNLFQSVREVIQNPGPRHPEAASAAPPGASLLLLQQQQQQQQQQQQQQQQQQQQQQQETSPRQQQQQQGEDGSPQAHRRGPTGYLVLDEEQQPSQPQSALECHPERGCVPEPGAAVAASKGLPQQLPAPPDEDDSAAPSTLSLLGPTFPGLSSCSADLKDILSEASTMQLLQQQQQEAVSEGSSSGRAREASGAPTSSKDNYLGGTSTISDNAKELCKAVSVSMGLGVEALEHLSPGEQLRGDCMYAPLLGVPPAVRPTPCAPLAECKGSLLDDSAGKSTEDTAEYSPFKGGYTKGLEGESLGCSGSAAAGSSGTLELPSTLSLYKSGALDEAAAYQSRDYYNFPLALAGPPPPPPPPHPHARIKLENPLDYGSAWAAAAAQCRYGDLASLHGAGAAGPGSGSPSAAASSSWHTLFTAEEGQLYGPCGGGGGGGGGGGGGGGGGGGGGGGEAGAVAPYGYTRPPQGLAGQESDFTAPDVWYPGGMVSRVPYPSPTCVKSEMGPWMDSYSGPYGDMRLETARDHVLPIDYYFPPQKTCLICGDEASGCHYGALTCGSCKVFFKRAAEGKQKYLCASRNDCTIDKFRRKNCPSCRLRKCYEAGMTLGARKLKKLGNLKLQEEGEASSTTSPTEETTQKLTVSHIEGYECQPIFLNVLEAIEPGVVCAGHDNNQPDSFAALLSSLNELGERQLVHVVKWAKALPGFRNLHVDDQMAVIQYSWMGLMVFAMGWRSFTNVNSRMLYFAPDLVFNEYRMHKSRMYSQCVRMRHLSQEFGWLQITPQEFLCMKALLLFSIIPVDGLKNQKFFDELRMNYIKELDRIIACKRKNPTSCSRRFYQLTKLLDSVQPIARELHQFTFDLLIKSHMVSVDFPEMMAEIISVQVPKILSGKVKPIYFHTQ

The nature of assay [20]: qHTS assay to identify small molecule antagonists of the sonic hedgehog signaling (Shh) pathway (AID 1259369; calls by dose curve; also: potency is read from the fitted curve at half-maximal effect; nearly all actives have a fitted effect of over 45% in size). The procedure, abridged:
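Conditioned medium drives Shh signalling in 3T3Gli1-Luc cells; compounds in DMSO co-applied, 24hr at 37 C, then luciferase luminescence.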

Chain of Thyrotropin receptor (Homo sapiens) (P16473 whole entry, looked up): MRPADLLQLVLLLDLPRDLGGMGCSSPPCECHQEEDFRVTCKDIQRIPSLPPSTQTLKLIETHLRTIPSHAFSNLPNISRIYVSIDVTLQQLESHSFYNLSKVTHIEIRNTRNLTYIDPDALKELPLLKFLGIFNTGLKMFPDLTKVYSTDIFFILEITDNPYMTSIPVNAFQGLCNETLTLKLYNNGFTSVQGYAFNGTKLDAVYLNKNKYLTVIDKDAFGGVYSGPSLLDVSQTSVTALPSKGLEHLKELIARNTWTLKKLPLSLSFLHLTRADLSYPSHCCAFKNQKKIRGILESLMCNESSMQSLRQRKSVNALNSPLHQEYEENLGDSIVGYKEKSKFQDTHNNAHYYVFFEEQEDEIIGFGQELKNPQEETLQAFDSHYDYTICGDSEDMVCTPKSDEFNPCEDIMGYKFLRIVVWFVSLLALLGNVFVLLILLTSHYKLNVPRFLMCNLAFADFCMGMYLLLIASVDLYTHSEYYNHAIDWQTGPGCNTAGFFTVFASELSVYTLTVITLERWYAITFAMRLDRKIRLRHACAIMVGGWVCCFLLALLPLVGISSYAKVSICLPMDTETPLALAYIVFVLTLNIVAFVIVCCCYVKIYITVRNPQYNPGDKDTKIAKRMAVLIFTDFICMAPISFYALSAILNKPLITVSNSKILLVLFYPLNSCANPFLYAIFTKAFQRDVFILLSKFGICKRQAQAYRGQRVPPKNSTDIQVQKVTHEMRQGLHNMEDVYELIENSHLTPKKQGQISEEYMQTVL
Chain of Thyrotropin-releasing hormone receptor (Homo sapiens) (P34981 whole entry, looked up): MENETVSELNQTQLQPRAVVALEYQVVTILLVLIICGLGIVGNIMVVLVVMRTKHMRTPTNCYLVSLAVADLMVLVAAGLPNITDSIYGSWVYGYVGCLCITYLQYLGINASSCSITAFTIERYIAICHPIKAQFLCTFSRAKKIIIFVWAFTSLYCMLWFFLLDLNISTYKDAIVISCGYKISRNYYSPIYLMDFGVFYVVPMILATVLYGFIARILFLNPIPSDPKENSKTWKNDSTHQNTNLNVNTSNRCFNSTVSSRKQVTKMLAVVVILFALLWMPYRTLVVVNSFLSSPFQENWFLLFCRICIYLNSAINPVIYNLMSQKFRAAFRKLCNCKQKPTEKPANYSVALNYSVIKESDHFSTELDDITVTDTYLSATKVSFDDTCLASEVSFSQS
Chain of Progesterone receptor (Homo sapiens) (P06401 whole entry, looked up): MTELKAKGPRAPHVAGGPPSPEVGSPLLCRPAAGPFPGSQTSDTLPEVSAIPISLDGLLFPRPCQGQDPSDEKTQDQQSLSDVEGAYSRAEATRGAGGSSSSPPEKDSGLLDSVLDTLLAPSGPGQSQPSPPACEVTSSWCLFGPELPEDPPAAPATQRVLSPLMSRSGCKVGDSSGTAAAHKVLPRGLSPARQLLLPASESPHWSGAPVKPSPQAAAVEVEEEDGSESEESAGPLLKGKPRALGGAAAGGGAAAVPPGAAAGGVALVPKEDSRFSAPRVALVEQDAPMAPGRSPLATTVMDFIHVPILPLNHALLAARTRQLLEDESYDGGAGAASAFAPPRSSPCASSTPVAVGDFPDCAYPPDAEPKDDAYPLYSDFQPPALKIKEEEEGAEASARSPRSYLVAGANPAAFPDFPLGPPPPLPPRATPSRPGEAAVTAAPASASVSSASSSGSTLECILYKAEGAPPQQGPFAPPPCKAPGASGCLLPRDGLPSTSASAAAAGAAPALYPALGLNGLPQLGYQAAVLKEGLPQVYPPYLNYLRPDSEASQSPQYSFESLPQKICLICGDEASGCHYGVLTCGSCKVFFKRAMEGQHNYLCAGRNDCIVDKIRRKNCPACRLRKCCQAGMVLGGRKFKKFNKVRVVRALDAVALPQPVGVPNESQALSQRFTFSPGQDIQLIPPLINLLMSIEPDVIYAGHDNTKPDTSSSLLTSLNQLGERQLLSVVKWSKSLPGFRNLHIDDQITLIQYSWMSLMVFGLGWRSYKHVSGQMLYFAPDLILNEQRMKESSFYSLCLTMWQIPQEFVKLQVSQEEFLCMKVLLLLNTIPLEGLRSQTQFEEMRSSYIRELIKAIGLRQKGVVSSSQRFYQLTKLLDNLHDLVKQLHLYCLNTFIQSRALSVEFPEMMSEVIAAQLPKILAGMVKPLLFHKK
Chain of Estrogen receptor (Homo sapiens) (P03372 whole entry, looked up): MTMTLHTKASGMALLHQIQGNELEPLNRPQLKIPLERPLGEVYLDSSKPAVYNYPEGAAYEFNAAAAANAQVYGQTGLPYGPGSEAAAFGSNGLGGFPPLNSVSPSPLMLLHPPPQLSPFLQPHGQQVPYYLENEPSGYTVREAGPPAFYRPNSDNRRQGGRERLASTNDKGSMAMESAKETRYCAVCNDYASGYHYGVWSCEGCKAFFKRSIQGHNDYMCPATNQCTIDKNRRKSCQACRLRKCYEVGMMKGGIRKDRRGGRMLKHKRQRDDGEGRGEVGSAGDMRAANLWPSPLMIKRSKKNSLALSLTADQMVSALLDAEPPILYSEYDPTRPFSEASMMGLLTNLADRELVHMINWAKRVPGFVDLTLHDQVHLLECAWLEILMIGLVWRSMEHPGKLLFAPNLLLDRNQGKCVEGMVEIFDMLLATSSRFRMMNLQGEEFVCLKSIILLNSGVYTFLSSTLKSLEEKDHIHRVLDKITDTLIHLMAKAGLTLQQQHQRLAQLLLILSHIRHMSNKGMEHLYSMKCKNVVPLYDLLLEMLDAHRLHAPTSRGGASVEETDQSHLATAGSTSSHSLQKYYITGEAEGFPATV

Turning to `CC1=CCCC(C)(C)C12CCC(C)O2` (configuration not stated), the Potency result in assay [1], in assay [2], in assay [3], in assay [4], in assay [5] and in [6] was “inactive” each time. In addition, the Potency entry in [7], in assay [8], in assay [9] and in assay [12] was “inactive” in each case. The call in assay [10] and in [11] was inactive.
For `CNCCCCOc1ccccc1Cc1ccccc1`, the Potency entry in [1], in [13], in assay [14], in assay [15], in assay [16] and in assay [18] was “inactive” in each case. In assay [12], the Potency result is “inactive”. Further, the Potency was 11.9 µM (active) in assay [2]; 11.9 µM (active) in assay [4]; 26.6 µM (active) in assay [17]; 6.68 µM (active) in assay [7]; 6.68 µM (active) in assay [8]. Further, the outcome in assay [11] was inactive.
On to `COC(=O)C1=C(C)NC(COC(N)=O)=C(C(=O)OC(C)C)C1c1cccc(Cl)c1Cl` (configuration not stated), for which the Potency entry in assay [1], in assay [2], in assay [3], in [19], in assay [5] and in assay [13] was “inactive” in each case. The Potency result in [14], in assay [6], in assay [15] and in assay [9] was “inactive” throughout. The outcome in assay [10] was inactive.
With `CCCCCCOC(=O)NC(=N)c1ccc(NCc2nc3cc(C(=O)N(CCC(=O)OCC)c4ccccn4)ccc3n2C)cc1`, the Potency in [20] was 1.19 µM (active); in assay [4], 11.9 µM (active); in assay [5], 11.9 µM (active); in assay [6], 29.8 µM (active); in assay [7] it was 21.1 µM (active); in assay [8], 18.8 µM (active). Moreover, the Potency result in assay [13], in assay [14] and in assay [12] was “inactive” in each case. Besides, the molecule was classed as inactive in assay [11].
As for `CC(C)(C)OCC1CO1` (configuration not stated), the Potency result in assay [1], in assay [2], in [3], in assay [4], in [5] and in assay [14] was “inactive” throughout. Moreover, the Potency result in [15], in assay [16], in assay [7], in assay [8], in assay [9] and in assay [18] was “inactive” each time. Moreover, the outcome in assay [10] and in assay [11] was inactive.
In the case of `COc1cc2nc(N3CCN(C(=O)C4COc5ccccc5O4)CC3)nc(N)c2cc1OC` (configuration not stated), the Potency result in assay [1], in assay [3], in assay [4], in [5], in [14] and in [16] was “inactive” in each case. Also, the Potency result in [17], in assay [8] and in assay [9] was “inactive” in each case. Besides, in [10], the result was inactive.
Consider `COc1ccc(C(=O)c2ccc(OC)cc2O)c(O)c1`, for which the results for the Potency in [1] and in [13] were 48.9 µM (active) and 8.7 µM (active), respectively. Besides, the Potency entry in assay [2], in [3], in assay [4], in [19], in assay [5] and in [14] was “inactive” each time. Further, the Potency entry in assay [6], in assay [15], in assay [16], in [7] and in assay [18] was “inactive” each time. For the same molecule, the outcome in assay [10] and in [11] was inactive.
As to `CCCCCCCN`, the Potency result in assay [1], in [3], in [4], in [5], in [13] and in [14] was “inactive” each time. Further, the Potency entry in assay [6], in [15], in [16], in assay [7] and in assay [9] was “inactive” in each case. Besides, the outcome in assay [10] and in [11] was inactive.
Take `COc1cc(Cl)c(OC)cc1N`: the Potency entry in [1], in [2], in assay [3], in assay [4], in assay [5] and in [14] was “inactive” in each case. The Potency entry in [15], in assay [16], in assay [8], in [18] and in [12] was “inactive” throughout. The result in assay [10] and in assay [11] was inactive.
Regarding `CCCCCCCCCc1ccc(OCCOCCO)cc1`, the Potency result in assay [1], in [19], in [14] and in assay [18] was “inactive” each time. Further, the Potency in assay [3] is 5.74 µM (active); in assay [4], 20.4 µM (active); in assay [6] it was 25.6 µM (active); in assay [15], 22.8 µM (active); in assay [17] it was 12.8 µM (active); in [9], 18.3 µM (active). Also, in assay [11], the outcome was inactive.
